Experimental data published in PubChem BioAssay (NCI).
The panel holds about 83,000 compounds, 20% with a hit somewhere; the sample as a whole holds those more often.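 Testing used 96-well plates and a 48-hour single-concentration exposure. Example: -40 means 40% of the starting cells died.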 Values without a mark were called inactive. Calls of active or inactive are those of the source. How the source made its calls: active means growth percent below 10; inactive means the rest.

These compounds were tested on HL-60(TB) leukemia (assay: NCI-60 one-dose screen, 48 h (100 = growth as untreated, 0 = no growth, -100 = all killed)). Settings: 10 µM unless noted.
`Clc1ccc2c(NCCCN3CCOCC3)c3oc4ccccc4c3nc2c1` gave a growth of 37.9%. `COc1ccc(NC(=O)[C@H](C)NC(=O)OC(C)(C)C)cc1C(=O)Nc1cccc(-c2cc(=O)c3c(OC)c(OC)c(OC)cc3o2)c1` was tested, and the growth was 2.88% (active). In the case of `NC(N)=Nc1ccc(Oc2ccc(Nc3ccc(Cl)c(C(F)(F)F)c3)cc2)cc1`, the growth is reported as -33.8% (active). For `Cc1ccc(C(=O)CSc2nc3ccccc3c(=O)n2C)cc1`, the growth was 87.4%. Work on `CS(=O)(=O)c1ccc(-c2nn(-c3ccccc3)cc2/C=N/NC(=O)c2nc(N)n[nH]2)cc1` yielded a growth of 76.8%. `O=S(=O)(NCCNc1nccc(-n2cnc3ccccc32)n1)c1ccc(Br)cc1` gave a growth of 114%. Compound `C#CCC#CCN1CCC[C@H]1C(=O)NCC(=O)OC` has a growth of 105%. With `CCNC(=O)N1CCc2cc(OC)c(OCCc3ccc(OC)cc3)cc2C1c1ccc(Cl)cc1C` (configuration not stated) the growth was 12.2%. Work on `COc1ccccc1N1CCN(C2=CC(=O)C(C)=C(C)C2=O)CC1` yielded a growth of 113%. `C=C(C)C(=O)O[C@H]1C[C@@]2(C)OC(=CC2=O)/C(CO)=C\[C@H]2OC(=O)C(=C)[C@H]12` was tested, and the growth was -31.2% (active). Work on `O=C1[C@H]2Cc3c([nH]c4ccccc34)[C@@H](c3ccc(Cl)cc3)N2C(=O)CN1C1CCN(Cc2c(Cl)cccc2Cl)CC1` yielded a growth of 108%. In the case of `O=C1Nc2cc(OC(F)(F)F)ccc2Oc2ccc(-c3ccnc(N4CCNCC4)c3)cc21`, the growth is reported as -41.4% (active). For `CC(=O)Nc1nc2c(s1)C1=CC[C@H]3[C@@H]4CC[C@H](C(C)=O)[C@@]4(C)CC[C@@H]3[C@@]1(C)CC2`, the growth was 52.5%. `CCOC(=O)C1=NNC(c2ccc(Cl)cc2)C1C(=O)N1C(=S)NC(=O)C1CC(C)C` (configuration not stated) showed a growth of 106%. For `O=C(NNc1nc2cc(F)cc(F)c2n2cccc12)c1cccnn1`, the growth was 3.63% (active). In the case of `Cc1cc(O)c(=O)cc2c1C[C@H]1CC(C)(C)/C=C/C[C@]3(C)Oc4cc(=O)c(O)cc(C)c4C[C@H]3C[C@H](O)[C@@]1(C)O2`, the growth is reported as -31.8% (active). For `CCN1C(=S)N(c2ccccc2)C2NC(=O)N(/N=C/C=C/c3ccccc3OC)C21` (configuration not stated), the growth was 64.2%. In the case of `C=CCn1c(SCC(=O)Nc2ccc(C(=O)/C=C/c3ccc(Cl)cc3)cc2)nnc1-c1c[nH]c2ccccc12`, the growth is reported as 87.5%. `CN(C)c1cccc2c(S(=O)(=O)Nc3cccc(-c4csc(NC(=O)CCCCCN5CCN(CCO)CC5)n4)c3)cccc12` gave a growth of 74.8%. `C#C[C@]1(O)CC[C@H]2[C@@H]3CC=C4c5sc(-c6ccc7c(c6)OCO7)nc5CC[C@]4(C)[C@H]3CC[C@@]21C` showed a growth of 46.8%. Work on `COC(=O)[C@@H](Cc1c[nH]c2ccccc12)NC(=O)CCCCOc1cc(O)c2c(=O)cc(-c3ccccc3)oc2c1` yielded a growth of 84.1%. `CS(=O)(=O)c1ccc(-c2nc3ccccn3c2/C=N/Nc2nc(-c3ccc(Cl)cc3)cs2)cc1` gave a growth of 99.2%. `CCOc1cccc(/C(N)=N/C(N)=N/c2nc3ccccc3s2)c1` showed a growth of 72.2%. For `COc1ccc2c(c1)c(-c1cc(N)n3nc(-c4cn(C)c5ccc(OC)cc45)cc3n1)cn2C`, the growth was 5.19% (active). In the case of `CCCSc1nc(Nc2ccc(/C(C)=N\NC(N)=S)cc2)c(C#N)c(-c2ccc(OC)cc2)n1`, the growth is reported as 74%. With `Nc1nc(-c2cccc([N+](=O)[O-])c2)c(N=Nc2ccccc2Cl)s1` the growth was 93.7%. `Fc1ccc(-c2cn3c(-c4c[nH]c5ccc(Br)cc45)csc3n2)cc1` was tested, and the growth was 104%. `CCN(CC)CCn1c2ccc(O)cc2c2sc3cc(OC)ccc3c(=O)c21` was tested, and the growth was 16.5%. Compound `CCOC(=O)c1c(Nc2ccccc2)nn2c(-c3ccco3)c(C#N)cnc12` has a growth of 110%. `C#C[C@]1(O)CC[C@H]2[C@@H]3CC=C4c5sc(Nc6ncccc6C)nc5CC[C@]4(C)[C@H]3CC[C@@]21C` was tested, and the growth was -29.6% (active). In the case of `CC1(C)CC[C@]2(C(=O)O)CC[C@]3(C)C(=CCC4[C@@]5(C)C[C@@H](O)[C@@H]6OC(c7ccccc7O)OC[C@@]6(C)C5CC[C@]43C)C2C1` (some centres not stated), the growth is reported as 38%. With `CCC/C=C/C=C/C(=O)N[C@@H](Cc1cc(F)cc(F)c1)C(=O)N[C@@H]1C(=O)N2CCC[C@H]2C(=O)N2CCCC[C@H]2C(=O)N[C@@H](C)C(=O)N2C[C@H](C)C[C@H]2C(=O)O[C@H]1C` the growth was 3.76% (active).
